The text below walks through data of PubChem BioAssay (Tox21).

The nature of assay [1]: qHTS RealTime-Glo MT Cell Viability Assay in HEK293 cells - 16 hour (AID 1224872). Note: nearly all actives have a fitted effect of over 50% in size. In a few lines:
(§1)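 Luminescence generated by NanoLuc from substrate produced by living HEK293 cells served as the viability signal. Each value reflects the reading at its stated time point during continuous 40 h compound exposure at 37 C.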
(In general: Quantitative high-throughput screening tests each substance at several concentrations.)

Assay [2] is described as follows: qHTS RealTime-Glo MT Cell Viability Assay in HEK293 cells - 40 hour (AID 1224874). Note: nearly all actives have a fitted effect of over 50% in size. The conditions noted are these: RealTime-Glo luminescence; max response: stronger effect = lower value. The gist of the method: (§2)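 Luminescence readout at each listed time point; HEK293, 600 cells/well, RealTime-Glo MT reagent added with cells; compounds pinned (23 nL in DMSO) after 5 h at 37 C; continuous culture at 37 C.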

A short description of assay [3]: A CellTox Green Cytotoxicity Assay to monitor cytotoxicity in HepG2 cells - 16 hour (AID 1224876). For cytotoxicity increase: % is set by controls: 0 for no effect and ±100 for the full control effect. Note: nearly all actives have a fitted effect of over 45% in size. In a few lines:
(§3)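 HepG2, 600 cells/well premixed w/ CellTox Green; 5 h settle, 37 C/5% CO2; pintool cpd add (DMSO); 37 C, 40 h; fluorescence read at 0, 8, 16, 24, 32, 40 h.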

Assay [4] can be described thus: A CellTox Green Cytotoxicity Assay to monitor cytotoxicity in HepG2 cells - 24 hour (AID 1224878). Note: nearly all actives have a fitted effect of over 45% in size. In a few lines: as §3
The nature of assay [5]: A CellTox Green Cytotoxicity Assay to monitor cytotoxicity in HepG2 cells - 40 hour (AID 1224879). Note: nearly all actives have a fitted effect of over 40% in size. In a few lines: as §3
Assay [6] in a line: qHTS RealTime-Glo MT Cell Viability Assay in HEK293 cells - 0 hour (AID 1224880). For activity change, negative = cytotoxicity: top concentration of the series differs between compounds; % is set by controls: 0 for no effect and ±100 for the full control effect. Note: nearly all actives have a fitted effect of over 45% in size. In a few lines: as §2
The nature of assay [7]: A CellTox Green Cytotoxicity Assay to monitor cytotoxicity in HEK293 cells - 32 hour (AID 1224881). Note: nearly all actives have a fitted effect of over 40% in size. The gist of the method: (§4)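 Read-out: fluorescence of a cell-impermeant cyanine dye staining DNA of dead cells, proportional to cytotoxicity. HEK293, 600 cells/well with reagent, compound (23 nL DMSO) added after 5 h; reads at 0, 8, 16, 24, 32, 40 h.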
A short description of assay [8]: A CellTox Green Cytotoxicity Assay to monitor cytotoxicity in HepG2 cells - 0 hour (AID 1224882). For Cytotoxicity: % is set by controls: 0 for no effect and ±100 for the full control effect. Note: nearly all actives have a fitted effect of over 35% in size. The gist of the method:
as §3

Assay [9] in a line: A CellTox Green Cytotoxicity Assay to monitor cytotoxicity in HepG2 cells - 32 hour (AID 1224883). Note: nearly all actives have a fitted effect of over 50% in size. In a few lines:
as §3

The nature of assay [10]: A CellTox Green Cytotoxicity Assay to monitor cytotoxicity in HEK293 cells - 8 hour (AID 1224884). For cytotoxicity increase: % is set by controls: 0 for no effect and ±100 for the full control effect. Note: nearly all actives have a fitted effect of over 35% in size. In a few lines: as §4
Assay [11] is described as follows: qHTS RealTime-Glo MT Cell Viability Assay in HEK293 cells - 24 hour (AID 1224886). Note: nearly all actives have a fitted effect of over 50% in size. In a few lines: as §1
Assay [12] is described as follows: qHTS RealTime-Glo MT Cell Viability Assay in HEK293 cells - 8 hour (AID 1224887). Note: nearly all actives have a fitted effect of over 50% in size. In a few lines: as §2
A short description of assay [13]: A CellTox Green Cytotoxicity Assay to monitor cytotoxicity in HEK293 cells - 16 hour (AID 1224888). Note: nearly all actives have a fitted effect of over 35% in size. In a few lines:
as §4

Assay [14] is described as follows: qHTS RealTime-Glo MT Cell Viability Assay in HepG2 cells - 0 hour (AID 1224889). Note: nearly all actives have a fitted effect of over 50% in size. The gist of the method:
(§5)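 Tox21 10K library screened in qHTS format on HepG2 cells carrying RealTime-Glo reagents. Compounds were added after a 5 h preincubation, and the luminescent signal from continuous culture was measured repeatedly during 40 h treatment.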

A short description of assay [15]: A CellTox Green Cytotoxicity Assay to monitor cytotoxicity in HepG2 cells - 8 hour (AID 1224890). Note: nearly all actives have a fitted effect of over 45% in size. In a few lines:
as §3

A short description of assay [16]: qHTS assay to identify small molecule antagonists of the estrogen receptor alpha (ER-alpha) signaling pathway using the BG1 cell line in the presence of 0.1 nM 17-beta-estradiol - cell viability counter screen (AID 1259241). Note: nearly all actives have a fitted effect of over 40% in size. In a few lines:
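CellTiter-Fluor read (30 min, 37C) on ER-alpha/ERE-luc VM7Luc4E2 cells; 22 hr compound treatment; agonist 0.1 nM E2 final; same-well multiplex.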

Assay [17] is described as follows: qHTS RealTime-Glo MT Cell Viability Assay in HepG2 cells - 8 hour (AID 1224873). Note: nearly all actives have a fitted effect of over 55% in size. In a few lines: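 HepG2 cells mixed with RealTime-Glo MT reagents (NanoLuc plus cell-permeant prosubstrate) were seeded at 600 cells/well, incubated 5 h at 37 C/5% CO2, then pinned with compounds in DMSO; nonlytic luminescence tracked viability during 40 h treatment.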
A short description of assay [18]: A CellTox Green Cytotoxicity Assay to monitor cytotoxicity in HEK293 cells - 24 hour (AID 1224875). Note: nearly all actives have a fitted effect of over 45% in size. In a few lines: as §4
Assay [19] can be described thus: qHTS RealTime-Glo MT Cell Viability Assay in HepG2 cells - 32 hour (AID 1224877). Note: nearly all actives have a fitted effect of over 55% in size. In a few lines: as §5
The nature of assay [20]: qHTS RealTime-Glo MT Cell Viability Assay in HepG2 cells - 16 hour (AID 1224885). Note: nearly all actives have a fitted effect of over 50% in size. The gist of the method:
as §5

Each structure is given as a SMILES string. Several values for one entry are separate records, joined by “and”; a condition that tells them apart may be missing. Identical values can stand only once. Inconclusive results are not listed. The source holds several records for some structures; these can differ, active in one and inactive in another. Activity calls are given as the source filed them. Calls come from the whole dose curve; as a rule, active = well fitted curve in the direction sought with a large enough effect in the repeat runs; inconclusive = weak or mixed curves; inactive = no such curve, though single readings can be large; an effect the other way counts as inactive or inconclusive.
Potency is the fitted concentration of half-maximal effect.

With `CCN1/C(=C/C=C/c2sc3ccccc3[n+]2CC)Sc2ccccc21`, the Potency is 1.04 µM (active) in [1]; 0.0585 µM (active) in assay [2]; 1.85 µM (active) in assay [4]; 1.17 µM (active) in assay [5]; 10.4 µM (active) in assay [7]; 1.17 µM (active) in assay [9]. The Potency in assay [11] is 1.17 µM (active); in assay [16], 2.31 µM (active). The cytotoxicity increase in assay [3] is -2.11% [at 15.8 µM] (inactive); in assay [10], -9.76% [at 15.8 µM] (inactive); in assay [15] it was -7.07% [at 15.8 µM] (inactive). For the same compound, the results for the activity change, negative = cytotoxicity in assay [6], in assay [12] and in assay [14] were -8.36% [at 15.8 µM] (inactive), -21.6% [at 15.8 µM] (inactive) and -13.2% [at 15.8 µM] (inactive), respectively. For the same compound, the cytotoxicity in [8] is -4.71% [at 15.8 µM] (inactive). For the same compound, the activity change in [13] was -3.87% [at 15.8 µM, stronger effect = higher value] (inactive).

Consider `Oc1ccc(Cl)cc1Sc1cc(Cl)ccc1O`, for which the Potency in assay [1] is 21.8 µM (active); in [2], 19.5 µM (active) and 23.9 µM (active); in assay [4], 43.6 µM (active); in assay [5], 48.9 µM (active) and 26.8 µM (active); in [7], 43.6 µM (active) and inactive; in assay [9], 48.9 µM (active) and 26.8 µM (active). Further, the Potency is 19.5 µM (active) and 23.9 µM (active) in assay [11]; 24.5 µM (active) in [12]. Besides, the Potency entry in assay [3], in assay [6], in assay [8], in assay [10], in assay [14] and in assay [15] was “inactive” in each case. Moreover, in [16], the Potency result was “inactive”.

Take `CCCC(c1cc(C(C)(C)C)c(O)cc1C)c1cc(C(C)(C)C)c(O)cc1C`: the Potency was 39.4 µM (active) in assay [17]; 17.6 µM (active) in assay [2]; 55.6 µM (active) in [18]; 44.2 µM (active) in assay [3]; 35.1 µM (active) in assay [19]; 39.4 µM (active) in assay [4]. Further, the Potency in [5] was 31.3 µM (active); in assay [7], 49.6 µM (active); in [9], 35.1 µM (active); in assay [20] it was 44.2 µM (active); in assay [11], 22.1 µM (active); in [12], 44.2 µM (active). The Potency in [16] is 61.9 µM (active). Moreover, the Potency entry in [6], in assay [8] and in [14] was “inactive” in each case.

Regarding `C=CC(=O)OCC(CO)(COC(=O)C=C)COC(=O)C=C`, the Potency in assay [1] was 5.51 µM (active); in assay [18], 43.6 µM (active); in assay [19], 12.3 µM (active) and 17.4 µM (active); in [4] it was 9.81 µM (active); in assay [5], 11 µM (active) and 24.5 µM (active); in [7], 15.5 µM (active). Besides, the Potency in assay [9] is 9.81 µM (active); in assay [20], 13.9 µM (active) and 11 µM (active); in assay [11], 4.91 µM (active); in assay [12] it was 6.19 µM (active) and inactive; in assay [16] it was 15.4 µM (active) and 48.6 µM (active). Further, the Potency result in [3], in [6], in assay [8], in assay [10], in [13] and in assay [14] was “inactive” in each case. In addition, the Potency result in assay [15] is “inactive”.

With `CCCC1O[C@@H]2C[C@H]3[C@@H]4CCC5=CC(=O)C=C[C@]5(C)[C@H]4[C@@H](O)C[C@]3(C)[C@]2(C(=O)CO)O1` (some centres not stated), the Potency entry in [17], in [18], in assay [3], in assay [19], in assay [4] and in assay [7] was “inactive” each time. The Potency result in assay [8], in assay [9], in [10], in [20], in [13] and in [15] was “inactive” in each case. Besides, in assay [16], the Potency entry is “inactive”. In addition, the Potency in assay [2] is 24.6 µM (active) and 43.6 µM (active); in assay [5], 49 µM (active); in [6] it was 30.9 µM (active); in [14], 7.77 µM (active) and 7.76 µM (active).

For the compound `CC[C@@]1(O)C(=O)OCc2c1cc1n(c2=O)Cc2cc3c(CN(C)C)c(O)ccc3nc2-1`, the Potency entry in [17], in assay [6], in [20], in assay [12] and in assay [14] was “inactive” in each case. Moreover, the Potency in assay [2] is 0.0756 µM (active); in assay [18], 23.9 µM (active); in assay [3], 21.3 µM (active); in [4], 10.7 µM (active); in [5] it was 7.56 µM (active); in [7], 23.9 µM (active). Moreover, the Potency in assay [8] is 23.9 µM (active); in [9], 8.49 µM (active); in [11], 0.0849 µM (active); in assay [13] it was 26.8 µM (active); in [15] it was 23.9 µM (active).

`OCCN(CCO)c1nc(N2CCCCC2)c2nc(N(CCO)CCO)nc(N3CCCCC3)c2n1`: the Potency entry in assay [17], in assay [19], in [6], in assay [20] and in assay [14] was “inactive” in each case. The Potency is 26.8 µM (active) in [2]; 21.3 µM (active) in assay [18]; 23.9 µM (active) in assay [3]; 23.9 µM (active) in [4]; 23.9 µM (active) in assay [5]; 19 µM (active) in assay [7]. For the same compound, the Potency in assay [8] was 23.9 µM (active); in assay [9], 23.9 µM (active); in assay [10], 21.3 µM (active); in assay [13], 12 µM (active); in assay [15], 23.9 µM (active).

Regarding `O=C(Nc1cccc(C(F)(F)F)c1)c1cc(Br)cc(Br)c1O`, the Potency result in [17], in assay [18], in assay [3], in [8], in assay [12] and in assay [13] was “inactive” each time. For the same compound, the Potency entry in assay [15] and in assay [16] was “inactive” each time. For the same compound, the Potency in assay [2] was 3.89 µM (active); in assay [4], 19.5 µM (active); in assay [5], 19.5 µM (active); in assay [11] it was 4.9 µM (active).

Regarding `CC[C@H](c1ccc(O)cc1)[C@@H](CC)c1ccc(O)cc1`, the Potency result in assay [17], in [18], in [19], in assay [8], in [10] and in assay [20] was “inactive” in each case. Further, the Potency entry in assay [12], in assay [13], in assay [14] and in assay [16] was “inactive” throughout. In addition, the Potency in [2] was 24.5 µM (active); in assay [3] it was 49 µM (active); in assay [4], 49 µM (active); in assay [5], 49 µM (active); in assay [9] it was 43.6 µM (active); in [11] it was 24.5 µM (active). Further, the Potency in assay [15] is 54.9 µM (active) and inactive.

Take `Cn1cc(C(=O)[C@@H]2CCc3nc[nH]c3C2)c2ccccc21`: the Potency entry in [17], in [18], in [3], in assay [19], in assay [4] and in assay [5] was “inactive” throughout. Further, the Potency entry in [6], in assay [7], in assay [8], in assay [20], in assay [13] and in [14] was “inactive” throughout. Further, the Potency entry in assay [15] and in assay [16] was “inactive” throughout.

Turning to `Cc1ccc(-n2nc(C(C)(C)C)cc2NC(=O)Nc2ccc(OCCN3CCOCC3)c3ccccc23)cc1`, the Potency result in assay [17], in assay [18], in assay [3], in [19], in assay [4] and in [5] was “inactive” each time. For the same compound, the Potency result in assay [6], in assay [7], in [8], in [10], in assay [20] and in [13] was “inactive” throughout. Besides, the Potency result in assay [15] is “inactive”.

In the case of `CCc1oc2ccccc2c1C(=O)c1cc(Br)c(O)c(Br)c1`, the Potency entry in assay [17], in [18], in assay [3], in assay [19], in [4] and in [5] was “inactive” each time. The Potency result in assay [6], in assay [7], in [8], in assay [10], in [20] and in assay [11] was “inactive” in each case. Further, the Potency result in assay [12], in assay [13], in [14], in assay [15] and in [16] was “inactive” throughout.
